MCF10A rerep: induces DNA re-replication in MCF 10a normal breast cells; MCF 10A DNA re-replication, Hoechst nuclear intensity, 48 h; Potency, µM (series often up to 46.1 µM), for inactives: at the highest dose activity, positive = re-replication, most hits filed as activators; 2.9% of 350,000 active; also: % of control where 0% means no effect; nearly all actives have a fitted effect of over 50% in size
SW480 rereplic: inducers of DNA re-replication in SW480 colon cancer cells. SW480 DNA re-replication, Hoechst DNA content imaging, 48 h. Potency, µM (doses to about 46.1 µM), for the others: at the top dose re-replication activation, usual class: activators. 1.8% of 340,000 active. AID 624297; also: % of control where 0% means no effect; nearly all actives have a fitted effect of over 55% in size
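SW480 cells exposed to compounds for 48 hr at 37 C, 5% CO2, then Hoechst-stained 40 min. Nuclear DNA content imaged by fluorescence scanning (405 nm excitation, 500-530 nm emission); re-replication scored as increased high-intensity nuclei.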
ELG1 repair inh: ELG1-dependent DNA repair inhibition; HEK293T ELG1-luciferase reporter, luminescence, 16 h; DNA damage induced by 5-fluorouridine; Potency, µM (doses to about 46.1 µM), for inactives: top-dose activity change, negative = inhibition, usual class: inhibitors; 2.3% of 330,000 active; also: % is scaled to controls: 0 for no effect and ±100 for the full control effect; nearly all actives have a fitted effect of over 55% in size
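Quantitative HTS, concentration-response format. 2,000 cells/well co-treated with 5-fluorouridine and compound, 16 hr in 5% CO2 at 37 °C; ONE-Glo luminescence read after 30 min.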
KB-V1 MDR tox: KB-V1 MDR subline cytotoxicity. Potency, µM (highest dose often 46.1 µM), actives largely listed as cytotoxic. 3.4% of 400,000 active. KB-V1 MDR cells viability, CellTiter-Glo, 72 h; also: % is scaled to controls: 0 for no effect and ±100 for the full control effect; nearly all actives have a fitted effect of over 60% in size
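Cytotoxicity via CellTiter-Glo luminescence after 72 h compound exposure at 37 degrees C. Cells: drug-selected KB-V1 line, DMEM phenol-red free plus 10% FBS. Compounds tested at multiple concentrations; normalized data fitted to concentration-effect curves.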
KB-3-1 tox: KB-3-1 parental cell cytotoxicity; 1.4% of 400,000 active; AID 1347075; Potency, µM (top dose mostly 46.1 µM), most hits filed as cytotoxic; KB-3-1 viability, CellTiter-Glo ATP luminescence, 72 h; also: % is scaled to controls: 0 for no effect and ±100 for the full control effect; nearly all actives have a fitted effect of over 60% in size
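Cells are dispensed, compounds pinned in, plates held at 37 °C for 72 h, then CellTiter-Glo is added and luminescence read after 10 minutes. Cell line: parental KB-3-1 in phenol-red-free DMEM, 10% FBS.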
Starred values were filed as active, the others as inactive. Only some compounds are listed: those with a hit (about 8.1% of all), similar ones and a draw of the others. Calls follow the shape of the dose curve; as a rule, active = well fitted curve in the direction sought with a large enough effect; inconclusive = small, poorly fitted or top-dose-only effect, or another doubt; inactive = no such curve, though single readings can be large; an effect the other way counts as inactive or inconclusive. Potency is read from the fitted curve at half-maximal effect.

What do the screens show for `CCOC(=O)N=Nc1c2ccccc2c2nc3no[nH]c3nc12`?
MCF10A rerep: inconclusive; SW480 rereplic: inconclusive; ELG1 repair inh: 1.5µM*; KB-V1 MDR tox: 2.9µM*; KB-3-1 tox: 1.5µM*

Results for CCC(C)NS(=O)(=O)c1ccc(S(=O)(=O)N(CC(=O)Nc2ccccc2)Cc2ccco2)cc1 (stereo not given) ?
MCF10A rerep: 15%; SW480 rereplic: -10%; ELG1 repair inh: 18µM*; KB-V1 MDR tox: inactive; KB-3-1 tox: inactive

Results for O=C(Nc1ncccn1)c1ccc([N+](=O)[O-])o1 ?
MCF10A rerep: 9.2µM*; SW480 rereplic: inconclusive; ELG1 repair inh: 28%; KB-V1 MDR tox: inactive; KB-3-1 tox: inconclusive

Results for CN1C[C@@H]2[C@@H]3C(=O)N(C)C(=O)[C@@H]3[C@](C)(C1=O)N2C(=O)c1ccccc1 ?
MCF10A rerep: 2%; SW480 rereplic: -19%; KB-V1 MDR tox: inconclusive; KB-3-1 tox: inactive

Results for COc1ccc(-c2c[n+](CC(=O)OC3CC(C)CCC3C(C)C)c3n2CCC3)cc1 (stereo not given) ?
MCF10A rerep: 0.82µM*; SW480 rereplic: -32%; ELG1 repair inh: inconclusive; KB-V1 MDR tox: inactive; KB-3-1 tox: inactive

How did COc1ccc(COc2cc(-c3cccc(OC)c3)nc3ccc(NC(=O)c4ccc(OC)cc4)cc23)cc1 do in these assays?
MCF10A rerep: 2.3µM*; SW480 rereplic: 4.1µM*; ELG1 repair inh: 4.1µM*; KB-V1 MDR tox: inactive; KB-3-1 tox: 4.1µM*

What do the screens show for `COc1ccccc1N1CCN(C(=O)CSc2nc3ccccc3nc2Cc2ccccc2)CC1`?
KB-V1 MDR tox: inactive; KB-3-1 tox: inactive

How did CCOc1ccc(OCC(=O)Nc2cc(Cl)ccc2-n2cncn2)cc1 do in these assays?
KB-V1 MDR tox: inactive; KB-3-1 tox: inactive

What do the screens show for `O=C1NC2(CCCCCC2)C(=O)N1Cc1cccc(Cl)c1`?
MCF10A rerep: 1%; SW480 rereplic: -4%; ELG1 repair inh: -1%; KB-V1 MDR tox: inactive; KB-3-1 tox: inactive

What do the screens show for `CC(C)n1c(=O)c2c(O)cc(=O)oc2c2ccccc21`?
MCF10A rerep: inconclusive; SW480 rereplic: 13%; ELG1 repair inh: 5%; KB-V1 MDR tox: 6.5µM*; KB-3-1 tox: inactive

What do the screens show for `Cc1nc2ccc(C(=O)NC(C)(C)C)cn2c1N(C)C(=O)CCc1ccccc1`?
KB-V1 MDR tox: inactive; KB-3-1 tox: inactive

What do the screens show for `COc1cc(C2c3cc4c(cc3OC(C)(N3CCCC3)C2C)OCO4)cc(OC)c1OC` (stereo not given)?
MCF10A rerep: 0.65µM*; SW480 rereplic: 5.2µM*; KB-V1 MDR tox: 2.6µM*; KB-3-1 tox: 1.5µM*

How did COc1ccc(N(C)S(=O)(=O)c2cccc(C(=O)Nc3ccc(N4CCOCC4)cc3)c2)cc1 do in these assays?
MCF10A rerep: 16%; SW480 rereplic: inconclusive; ELG1 repair inh: inconclusive; KB-V1 MDR tox: 15µM*; KB-3-1 tox: inconclusive

Results for Cn1c(N2CCCCC2)nc2c1c(=O)[nH]c(=O)n2C ?
MCF10A rerep: 1%; SW480 rereplic: -11%; ELG1 repair inh: 2%; KB-V1 MDR tox: inactive; KB-3-1 tox: inactive

How did Cc1ccc(S(=O)(=O)N2CCC(=O)N([C@H](COCc3cccc(C)c3)C(C)C)CC2)cc1 do in these assays?
KB-V1 MDR tox: inconclusive; KB-3-1 tox: inactive

Results for COc1ccc(-c2cc(-c3cccs3)c(C#N)c(SCC(=O)NCc3ccco3)n2)cc1 ?
MCF10A rerep: 1.5µM*; SW480 rereplic: 2.6µM*; ELG1 repair inh: inconclusive; KB-V1 MDR tox: inconclusive; KB-3-1 tox: inconclusive

Results for O=[N+]([O-])c1ccc(O)c(/C=N/Nc2ccc(Cl)nn2)c1 ?
MCF10A rerep: 0.73µM*; SW480 rereplic: inconclusive; ELG1 repair inh: inconclusive; KB-V1 MDR tox: inactive; KB-3-1 tox: inconclusive

What do the screens show for `Cc1ccc(SCC(=O)Nc2ccc(-c3nc4ccccc4[nH]3)cc2)cc1`?
MCF10A rerep: 13µM*; SW480 rereplic: 8%; ELG1 repair inh: 9%; KB-V1 MDR tox: inactive; KB-3-1 tox: inactive

How did Cn1c2ccccc2c(=O)c2c(=O)n(Cc3ccco3)c(-c3ccc(F)cc3)nc21 do in these assays?
MCF10A rerep: -15%; SW480 rereplic: inconclusive; ELG1 repair inh: -15%; KB-V1 MDR tox: inactive; KB-3-1 tox: inactive

Results for O=C(c1ccco1)N1N=C2CCCCCC2C1(O)C(F)(F)F (stereo not given) ?
MCF10A rerep: 1%; SW480 rereplic: 1%; ELG1 repair inh: 0.33µM*; KB-V1 MDR tox: inactive; KB-3-1 tox: inactive

Results for CC(Sc1nc2ccccc2c(=O)n1CC1CCCO1)C(=O)NC(C)c1ccccc1 (stereo not given) ?
MCF10A rerep: 0%; SW480 rereplic: -4%; ELG1 repair inh: 5%; KB-V1 MDR tox: inactive; KB-3-1 tox: inactive

What do the screens show for `Cn1c(N)c(C(=O)COC(=O)c2ccc(C(F)(F)F)cc2)c(=O)n(C)c1=O`?
MCF10A rerep: -4%; SW480 rereplic: -8%; ELG1 repair inh: -1%

How did Cc1cccc2c1-c1sc(C(=O)NCCCN3CCN(c4ccccc4F)CC3)cc1CO2 do in these assays?
KB-V1 MDR tox: inactive; KB-3-1 tox: inactive

How did CCOc1cc(/C=N/O)cc(Br)c1OCc1ccc(Cl)cc1 do in these assays?
MCF10A rerep: 11µM*; SW480 rereplic: inconclusive; ELG1 repair inh: inconclusive; KB-V1 MDR tox: inactive; KB-3-1 tox: inactive

What do the screens show for `CCOc1ccc(CN(C)C(=O)c2ccc(S(=O)(=O)N(C)c3ccccc3OC)cc2)cc1`?
MCF10A rerep: 16%; SW480 rereplic: 6%; ELG1 repair inh: inconclusive; KB-V1 MDR tox: inactive; KB-3-1 tox: inconclusive

How did COC(=O)c1c(NC(NC(=O)c2ccccc2)(C(F)(F)F)C(F)(F)F)sc2c1CCN(C)C2 do in these assays?
MCF10A rerep: inconclusive; SW480 rereplic: 0.52µM*; ELG1 repair inh: -22%; KB-V1 MDR tox: inactive; KB-3-1 tox: inactive

What do the screens show for `Cc1cccc(C(O)c2ncc(-c3ccc(F)cc3)[nH]2)c1C` (stereo not given)?
KB-V1 MDR tox: inactive; KB-3-1 tox: inactive

Results for CC(=O)Nc1cc(C(=O)NCc2ccco2)ccc1Sc1ccc(Cl)cc1 ?
MCF10A rerep: 15%; SW480 rereplic: -10%; ELG1 repair inh: 1%; KB-V1 MDR tox: inconclusive; KB-3-1 tox: inactive

How did O=C(c1ccco1)N(CCCN1CCOCC1)c1nc(-c2ccc(Cl)cc2)cs1 do in these assays?
MCF10A rerep: 10µM*; SW480 rereplic: inconclusive; ELG1 repair inh: 21µM*; KB-V1 MDR tox: inactive; KB-3-1 tox: inactive

What do the screens show for `COc1ccc(S(N)(=O)=O)cc1C(=O)OCC(=O)N1c2ccccc2NC(=O)C1(C)C`?
MCF10A rerep: -5%; SW480 rereplic: -12%; ELG1 repair inh: -5%; KB-V1 MDR tox: inactive; KB-3-1 tox: inactive

What do the screens show for `COc1ccc(NC(=O)Nc2cccc3c2O[C@H](CN(C)C(=O)NC(C)C)[C@@H](C)CN([C@H](C)CO)C3=O)cc1`?
MCF10A rerep: 14%; SW480 rereplic: 3%; ELG1 repair inh: 21%; KB-V1 MDR tox: inactive; KB-3-1 tox: inactive

Results for C=CCSc1nnc(CSc2nc3sc4c(c3c(=O)[nH]2)CCCC4)n1-c1ccccc1 ?
MCF10A rerep: inconclusive; SW480 rereplic: inconclusive; ELG1 repair inh: -13%; KB-V1 MDR tox: 21µM*; KB-3-1 tox: inactive

Compound activity from PubChem BioAssay.
